# Data as given in the supplement of paper PMC8728848.
# The full list was thinned out, with the strongest signals kept by preference.
# B1: HHL-2 (Homo sapiens), P07307 (protein)
# chain: MAKDFQDIQQLSSEENDHPFHQGEGPGTRRLNPRRGNPFLKGPPPAQPLAQRLCSMVCFSLLALSFNILLLVVICVTGSQSEGHRGAQLQAELRSLKEAFSNFSSSTLTEVQAISTHGGSVGDKITSLGAKLEKQQQDLKADHDALLFHLKHFPVDLRFVACQMELLHSNGSQRTCCPVNWVEHQGSCYWFSHSGKAWAEAEKYCQLENAHLVVINSWEEQKFIVQHTNPFNTWIGLTDSDGSWKWVDGTDYRHNYKNWAVTQPDNWHGHELGGSEDCVEVQPDGRWNDDFCLQVYRWVCEKRRNATGEVA
# B2: DC-ASPGR (Homo sapiens), CLC10_HUMAN (protein)
# chain: LDQNSKFQRDLVTLRTDFSNFTSNTVAEIQALTSQGSSLEETIASLKAEVEGFKQERQAVHSEMLLRVQQLVQDLKKLTCQVATLNNNASTEGTCCPVNWVEHQDSCYWFSHSGMSWAEAEKYCQLKNAHLVVINSREEQNFVQKYLGSAYTWMGLSDPEGAWKWVDGTDYATGFQNWKPGQPDDWQGHGLGGGEDCAHFHPDGRWNDDVCQRPYHWVCEAGLGQTSQESHVEPKSCDKTHTCPPCPAPELLGGPSVFLFPPKPKDTLMISRTPEVTCVVVDVSHEDPEVKFNWYVDGVEVHNAKTKPREEQFNSTYRVVSVLTVLHQDWLNGKEYKCKVSNKGLPSSIEKTISKAKGQPREPQVYTLPPSQEEMTKNQVSLTCLVKGFYPSDIAVEWESNGQPENNYKTTPPVLDSDGSFFLYSRLTVDKSRWQEGNVFSCSVMHEALHNHYTQK
# B3: Adiponectin (Rattus norvegicus), Q8K3R4 (protein)
# chain: MLLLQALLFLLILPSHEGITATEGPGALVPPPKETCAGWMAGIPGYPGHNGIPGRDGRDGTPGEKGEKGDAGVLGPKGDPGDAGMTGAEGPRGFPGTPGRKGEPGEAAYMYHSAFSVGLETRVTVPNVPIRFTKIFYNQQNHYDGSTGKFHCNIPGLYYFSYHITVYMKDVKVSLFKKDKAVLFTYDQYQEKNVDQASGSMLLHLEVGDQVWLQVYGEGDNNGLYADNVNDSTFTGFLLYHDTN
# Legend:
# Assay in all cases: glycan array binding signal (z-score within array); higher = stronger binding
# Conditions in all cases: glycan notation: IUPAC condensed, linker removed
# [1] = molecular target: Fuc(a1-2)Gal(b1-3)GlcNAc(b1-2)Man(a1-3)[Fuc(a1-2)Gal(b1-3)GlcNAc(b1-2)Man(a1-6)]Man(b1-4)GlcNAc(b1-4)GlcNAc
# In short: (§1)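 Arrays were curated from the Consortium for Functional Glycomics database, 3228 in total, and kept only where the protein sequence was available. Binding is expressed as a within-array Z-score. This score was averaged across arrays of the same protein sequence at different concentrations or buffers and across linkers, and negative values can be read as non-binding.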
# [2] = molecular target: Fuc(a1-2)Gal(b1-4)[Fuc(a1-3)]GlcNAc(b1-2)Man(a1-3)[Fuc(a1-2)Gal(b1-4)[Fuc(a1-3)]GlcNAc(b1-2)Man(a1-6)]Man(b1-4)GlcNAc(b1-4)GlcNAc
# In short: as §1
# [3] = molecular target: Fuc(a1-2)[GalNAc(a1-3)]Gal(b1-4)GlcNAc
# In short: as §1
# [4] = molecular target: Fuc(a1-3)[Gal(b1-4)]GlcNAc(b1-4)Gal(b1-4)[Fuc(a1-3)]GlcNAc
# In short: as §1
# [5] = molecular target: Fuc(a1-3)[Gal3S(b1-4)]Glc6S
# In short: as §1
# [6] = molecular target: Fuc(a1-3)[GalNAc(b1-4)]GlcNAc
# In short: as §1
# [7] = molecular target: Fuc(a1-3)[Neu5Ac(a2-3)]Gal(b1-4)GlcNAc(b1-3)GalNAc
# In short: as §1
# [8] = molecular target: Gal(b1-3)GalNAc(a1-3)[Fuc(a1-2)]Gal(b1-4)GlcNAc
# In short: as §1
# [9] = molecular target: Gal(b1-3)[Fuc(a1-4)]GlcNAc(b1-2)Man(a1-3)[Gal(b1-3)[Fuc(a1-4)]GlcNAc(b1-2)Man(a1-6)]Man(b1-4)GlcNAc(b1-4)GlcNAc
# In short: as §1
# Gal(b1-4)Glc6S = molecular target: Gal(b1-4)Glc6S
# In short: as §1
# [10] = molecular target: Gal(b1-4)GlcNAc(b1-3)Gal(b1-3)GlcNAc
# In short: as §1
# [11] = molecular target: Gal(b1-4)GlcNAc(b1-3)Gal(b1-4)GlcNAc
# In short: as §1
# [12] = molecular target: Gal(b1-4)GlcNAc(b1-3)[GlcNAc(b1-6)]Gal(b1-4)GlcNAc
# In short: as §1
# Gal6S(b1-4)GlcNAc6S = molecular target: Gal6S(b1-4)GlcNAc6S
# In short: as §1
# [13] = molecular target: GalNAc(b1-4)GlcNAc(b1-2)Man(a1-3)[GalNAc(b1-4)GlcNAc(b1-2)Man(a1-6)]Man(b1-4)GlcNAc(b1-4)GlcNAc
# In short: as §1
# GlcA(b1-3)GlcNAc = molecular target: GlcA(b1-3)GlcNAc
# In short: as §1
# [14] = molecular target: GlcNAc(b1-2)Man(a1-3)[GlcNAc(b1-2)Man(a1-6)]Man(b1-4)GlcNAc(b1-4)GlcNAc
# In short: as §1
# [15] = molecular target: GlcNAc(b1-4)GlcNAc(b1-4)GlcNAc
# In short: as §1
# GlcNAc(b1-6)GalNAc = molecular target: GlcNAc(b1-6)GalNAc
# In short: as §1
# Man(a1-2)Man(a1-3)Man = molecular target: Man(a1-2)Man(a1-3)Man
# In short: as §1
# [16] = molecular target: Neu5Ac(a2-3)Gal(b1-4)GlcNAc(b1-2)Man(a1-3)[GlcNAc(b1-2)Man(b1-4)GlcNAc(b1-2)Man(a1-6)]Man(b1-4)GlcNAc(b1-4)GlcNAc
# In short: as §1
# [17] = molecular target: Neu5Ac(a2-3)Gal(b1-4)GlcNAc(b1-3)Gal(b1-3)GlcNAc
# In short: as §1
# [18] = molecular target: Neu5Ac(a2-3)Gal(b1-4)GlcNAc6S
# In short: as §1
# [19] = molecular target: Neu5Ac(a2-3)Gal(b1-4)[Fuc(a1-3)]GlcNAc6S
# In short: as §1
# [20] = molecular target: Neu5Ac(a2-3)[Neu5Ac(a2-6)]GalNAc
# In short: as §1
# [21] = molecular target: Neu5Ac(a2-6)Gal(b1-4)GlcNAc(b1-2)Man(a1-3)[Gal(b1-4)GlcNAc(b1-2)Man(a1-6)]Man(b1-4)GlcNAc(b1-4)GlcNAc
# In short: as §1
# [22] = molecular target: Neu5Ac(a2-6)Gal(b1-4)GlcNAc(b1-3)Gal(b1-4)GlcNAc
# In short: as §1
# [23] = molecular target: Neu5Ac(a2-6)Gal(b1-4)GlcNAc6S
# In short: as §1
# [24] = molecular target: Neu5Ac(a2-8)Neu5Ac(a2-8)Neu5Ac(a2-3)Gal(b1-4)Glc
# In short: as §1
# [25] = molecular target: Neu5Ac(a2-8)Neu5Ac(a2-8)Neu5Ac(a2-8)Neu5Ac(a2-3)[GalNAc(b1-4)]Gal(b1-4)Glc
# In short: as §1
# [26] = molecular target: Neu5Ac9Ac(a2-3)Gal(b1-4)GlcNAc
# In short: as §1
# [27] = molecular target: Fuc(a1-2)Gal(b1-3)[Fuc(a1-4)]GlcNAc(b1-2)Man(a1-3)[Fuc(a1-2)Gal(b1-3)[Fuc(a1-4)]GlcNAc(b1-2)Man(a1-6)]Man(b1-4)GlcNAc(b1-4)GlcNAc
# In short: as §1
# [28] = molecular target: Fuc(a1-2)[Gal(a1-4)]Gal(b1-4)GlcNAc
# In short: as §1
# Gal(a1-3)Gal(b1-4)Glc = molecular target: Gal(a1-3)Gal(b1-4)Glc
# In short: as §1
# Gal(a1-4)Gal(b1-4)GlcNAc = molecular target: Gal(a1-4)Gal(b1-4)GlcNAc
# In short: as §1
# Gal(b1-3)GalNAc = molecular target: Gal(b1-3)GalNAc
# In short: as §1
# [29] = molecular target: Gal(b1-4)GlcNAc(a1-6)Gal(b1-4)GlcNAc
# In short: as §1
# [30] = molecular target: Gal(b1-4)GlcNAc(b1-3)Gal(b1-4)GlcNAc(b1-3)Gal(b1-4)GlcNAc
# In short: as §1
# [31] = molecular target: Gal(b1-4)GlcNAc(b1-3)[Gal(b1-4)GlcNAc(b1-6)]Gal(b1-4)GlcNAc
# In short: as §1
# Gal3S(b1-3)GlcNAc = molecular target: Gal3S(b1-3)GlcNAc
# In short: as §1
# [32] = molecular target: Gal3S(b1-3)[Fuc(a1-4)]GlcNAc
# In short: as §1
# Gal3S4S(b1-4)GlcNAc = molecular target: Gal3S4S(b1-4)GlcNAc
# In short: as §1
# Gal6S(b1-4)GlcNAc = molecular target: Gal6S(b1-4)GlcNAc
# In short: as §1
# GalNAc(a1-3)Gal = molecular target: GalNAc(a1-3)Gal
# In short: as §1
# GlcA(b1-6)Gal = molecular target: GlcA(b1-6)Gal
# In short: as §1
# [33] = molecular target: Man(a1-3)[Man(a1-6)]Man(a1-6)[Man(a1-3)]Man(b1-4)GlcNAc(b1-4)GlcNAc
# In short: as §1
# Man(b1-4)GlcNAc = molecular target: Man(b1-4)GlcNAc
# In short: as §1
# Neu5Ac(a2-3)Gal = molecular target: Neu5Ac(a2-3)Gal
# In short: as §1
# [34] = molecular target: Neu5Ac(a2-3)Gal(b1-4)[Fuc(a1-3)]GlcNAc
# In short: as §1
# [35] = molecular target: Neu5Ac(a2-6)Gal(b1-4)GlcNAc(b1-2)Man(a1-3)Man(b1-4)GlcNAc(b1-4)GlcNAc
# In short: as §1
# [36] = molecular target: Neu5Ac(a2-6)Gal(b1-4)GlcNAc(b1-2)Man(a1-6)[GlcNAc(b1-2)Man(a1-3)]Man(b1-4)GlcNAc(b1-4)GlcNAc
# In short: as §1
# [37] = molecular target: Neu5Ac(a2-8)Neu5Ac(a2-3)[GalNAc(b1-4)]Gal(b1-4)Glc
# In short: as §1
# [38] = molecular target: Neu5Gc(a2-3)Gal(b1-4)GlcNAc
# In short: as §1
binder,measurement,setting,value
B1,glycan array binding signal (z-score),[1],-0.497
same,glycan array binding signal (z-score),[2],2.08
same,glycan array binding signal (z-score),[3],-0.68
same,glycan array binding signal (z-score),[4],-0.334
same,glycan array binding signal (z-score),[5],-0.68
same,glycan array binding signal (z-score),[6],-0.451
same,glycan array binding signal (z-score),[7],6.72
same,glycan array binding signal (z-score),[8],-0.536
same,glycan array binding signal (z-score),[9],0.043
same,glycan array binding signal (z-score),Gal(b1-4)Glc6S,-0.52
same,glycan array binding signal (z-score),[10],-0.728
same,glycan array binding signal (z-score),[11],-0.474
same,glycan array binding signal (z-score),[12],-0.539
same,glycan array binding signal (z-score),Gal6S(b1-4)GlcNAc6S,3.54
same,glycan array binding signal (z-score),[13],3.17
same,glycan array binding signal (z-score),GlcA(b1-3)GlcNAc,-0.012
same,glycan array binding signal (z-score),[14],-0.677
same,glycan array binding signal (z-score),[15],2.8
same,glycan array binding signal (z-score),GlcNAc(b1-6)GalNAc,-0.738
same,glycan array binding signal (z-score),Man(a1-2)Man(a1-3)Man,-0.028
same,glycan array binding signal (z-score),[16],2.39
same,glycan array binding signal (z-score),[17],3.56
same,glycan array binding signal (z-score),[18],-0.075
same,glycan array binding signal (z-score),[19],0.012
same,glycan array binding signal (z-score),[20],-0.847
same,glycan array binding signal (z-score),[21],0.34
same,glycan array binding signal (z-score),[22],-0.539
same,glycan array binding signal (z-score),[23],2.18
same,glycan array binding signal (z-score),[24],3.59
same,glycan array binding signal (z-score),[25],0.721
B2,glycan array binding signal (z-score),[26],-0.099
B3,glycan array binding signal (z-score),[1],4.69
same,glycan array binding signal (z-score),[27],2.87
same,glycan array binding signal (z-score),[28],-0.75
same,glycan array binding signal (z-score),Gal(a1-3)Gal(b1-4)Glc,2.17
same,glycan array binding signal (z-score),Gal(a1-4)Gal(b1-4)GlcNAc,-0.311
same,glycan array binding signal (z-score),Gal(b1-3)GalNAc,-0.573
same,glycan array binding signal (z-score),[29],-0.335
same,glycan array binding signal (z-score),[30],3.09
same,glycan array binding signal (z-score),[31],0.332
same,glycan array binding signal (z-score),Gal3S(b1-3)GlcNAc,-0.814
same,glycan array binding signal (z-score),[32],1.13
same,glycan array binding signal (z-score),Gal3S4S(b1-4)GlcNAc,0.706
same,glycan array binding signal (z-score),Gal6S(b1-4)GlcNAc,1.04
same,glycan array binding signal (z-score),Gal6S(b1-4)GlcNAc6S,-0.915
same,glycan array binding signal (z-score),GalNAc(a1-3)Gal,2.96
same,glycan array binding signal (z-score),[13],4.32
same,glycan array binding signal (z-score),GlcA(b1-3)GlcNAc,-0.577
same,glycan array binding signal (z-score),GlcA(b1-6)Gal,-0.389
same,glycan array binding signal (z-score),[15],4.87
same,glycan array binding signal (z-score),[33],-0.767
same,glycan array binding signal (z-score),Man(b1-4)GlcNAc,0.155
same,glycan array binding signal (z-score),Neu5Ac(a2-3)Gal,0.212
same,glycan array binding signal (z-score),[34],0.007
same,glycan array binding signal (z-score),[35],0.717
same,glycan array binding signal (z-score),[36],-0.838
same,glycan array binding signal (z-score),[37],0.022
same,glycan array binding signal (z-score),[25],0.861
same,glycan array binding signal (z-score),[38],-0.295
